Data taken from a collection of fitness landscapes (doi:10.1126/science.1257360).
The full ranking holds about 140,000 sequences; the median of “enrichment ratio after two sorts for PhoP signalling” is about 0, and the highest 2% start at about 11. For the sample, the highest values were picked, then their nearest neighbours and some sequences at random.

B1: PhoQ; a variant is named by its letters at X, in order, P23837 (parent)
chain: MKKLLRLFFPLSLRVRFLLATAAVVLVLSLAYGMVALIGYSVSFDKTTFRLLRGESNLFYTLAKWENNKLHVELPENIDKQSPTMTLIYDENGQLLWAQRDVPWLMKMIQPDWLKSNGFHEIEADVNDTSLLLSGDHSIQQQLQEVREDDDDAEMTHSVAVNVYPATSRMPKLTIVVVDTIPVELKSSYMVWSWFIYVLSANLLLVIPLLWVAAWWSLRPIEALAKEVRELEEHNRELLNPATTRELTSLVRNLNRLLKSERERYDKYRTTLTDLTHSLKTPLXXLQXXLRSLRSEKMSVSDAEPVMLEQISRISQQIGYYLHRASMRGGTLLSRELHPVAPLLDNLTSALNKVYQRKGVNISLDISPEISFVGEQNDFVEVMGNVLDNACKYCLEFVEISARQTDEHLYIVVEDDGPGIPLSKREVIFDRGQRVDTLRPGQGVGLAVAREITEQYEGKIVAGESMLGGARMEVIFGRQHSAPKDE

Variants of: B1
Experiment: enrichment ratio after two sorts for PhoP signalling (ratio (wild type AVST 3.29)); higher = more functional
Conditions: with PhoP (E. coli)

Row | Variant | enrichment ratio
1 | TCTA | 11.4
2 | TCTK | 5.27
3 | TCNK | ≤ 0.25
4 | KCTA | ≤ 0.25
5 | TCDW | ≤ 0.25
6 | TCTI | 17.1
7 | TCTC | 11.4
8 | KCTI | ≤ 0.25
9 | TCIC | ≤ 0.25
10 | TCTE | ≤ 0.25
11 | TCTH | 3.96
12 | TCTS | 17.5
13 | WMFM | ≤ 0.25
14 | HQPT | ≤ 0.25
15 | PYKQ | ≤ 0.25
16 | WRPH | ≤ 0.25
17 | LLYS | ≤ 0.25
18 | VMRN | ≤ 0.25
19 | AANR | ≤ 0.25
20 | IGAM | ≤ 0.25
21 | SVEG | ≤ 0.25
22 | NHNM | ≤ 0.25
23 | VWYA | ≤ 0.25
24 | SFCD | ≤ 0.25

Row | Variant | enrichment ratio
25 | FSCQ | 7.11
26 | SSCV | 18.4
27 | SLCV | 7.13
28 | SSCS | 9.51
29 | TSCG | 7.32
30 | SSCE | 3.26
31 | SSCI | 24.5
32 | KSCG | 1.82
33 | SSCG | 12.6
34 | SSQP | ≤ 0.25
35 | SPCV | ≤ 0.25
36 | SSCQ | 13.4
37 | AHKE | ≤ 0.25
38 | PMIW | ≤ 0.25
39 | RAKS | ≤ 0.25
40 | VANQ | ≤ 0.25
41 | IINC | ≤ 0.25
42 | VHNE | ≤ 0.25
43 | SDFS | ≤ 0.25
44 | PMPC | ≤ 0.25
45 | KFDS | ≤ 0.25
46 | YAQF | ≤ 0.25
47 | EIRD | ≤ 0.25
48 | SSWL | 10.6

Row | Variant | enrichment ratio
49 | SSNL | 3.91
50 | SSCL | 18.7
51 | WSRR | ≤ 0.25
52 | ELIY | ≤ 0.25
53 | KGHE | ≤ 0.25
54 | VIMF | ≤ 0.25
55 | TTTC | 5.52
56 | FCHH | ≤ 0.25
57 | TTHH | 11.8
58 | TTTS | 14.1
59 | KSHH | ≤ 0.25
60 | CTTS | 16.8
61 | LTTS | ≤ 0.25
62 | TCHH | 26.2
63 | YTTS | ≤ 0.25
64 | KCHH | ≤ 0.25
65 | CSTS | ≤ 0.25
66 | YTHH | ≤ 0.25
67 | SRLA | ≤ 0.25
68 | NNFT | ≤ 0.25
69 | PAYF | ≤ 0.25
70 | PHQG | ≤ 0.25
71 | LARQ | ≤ 0.25
72 | VYWL | ≤ 0.25

Row | Variant | enrichment ratio
73 | HTSP | ≤ 0.25
74 | QDNG | ≤ 0.25
75 | PCTP | ≤ 0.25
76 | KNRD | ≤ 0.25
77 | PYIP | ≤ 0.25
78 | SDAL | ≤ 0.25
79 | TCES | ≤ 0.25
80 | VDIK | ≤ 0.25
81 | KVYK | ≤ 0.25
82 | HCSM | ≤ 0.25
83 | CLFG | ≤ 0.25
84 | NIPT | ≤ 0.25
85 | YTNH | ≤ 0.25
86 | KSTK | ≤ 0.25
87 | TTKH | ≤ 0.25
88 | TTTH | 20.3
89 | YTTH | ≤ 0.25
90 | TTTK | 16.7
91 | TTNH | 12.2
92 | LTNH | ≤ 0.25
93 | YTTK | ≤ 0.25
94 | ENFF | ≤ 0.25
95 | VSFD | 0.544
96 | LAEF | ≤ 0.25

Row | Variant | enrichment ratio
97 | YEFI | ≤ 0.25
98 | TRCW | ≤ 0.25
99 | YFRG | ≤ 0.25
100 | GFVM | ≤ 0.25
101 | RLME | ≤ 0.25
102 | QHMY | ≤ 0.25
103 | LECM | 17.2
104 | FNCM | 5.18
105 | LNCM | ≤ 0.25
106 | NECM | 28.2
107 | YWCM | ≤ 0.25
108 | MECM | 36.6
109 | TECK | 4.11
110 | DMCM | ≤ 0.25
111 | TECM | 31.3
112 | FECM | 5
113 | LECK | 1.26
114 | MACM | ≤ 0.25
115 | QCSI | ≤ 0.25
116 | QACK | ≤ 0.25
117 | GTRW | ≤ 0.25
118 | TLVA | ≤ 0.25
119 | TYNL | 3.68
120 | RPMT | ≤ 0.25

Row | Variant | enrichment ratio
121 | HVPY | ≤ 0.25
122 | WMTR | ≤ 0.25
123 | WIHI | ≤ 0.25
124 | WFNQ | ≤ 0.25
125 | HCCF | ≤ 0.25
126 | TQVG | 12.2
127 | TQVC | 14.3
128 | TQGD | 2.92
129 | TGWG | 5.4
130 | TQEG | ≤ 0.25
131 | TQVA | 3.07
132 | TQMD | 63
133 | TQED | ≤ 0.25
134 | TQWG | 18.3
135 | NQVC | ≤ 0.25
136 | KSWG | ≤ 0.25
137 | WQVC | ≤ 0.25
138 | IQCQ | ≤ 0.25
139 | ACAH | 4.6
140 | GLLF | 4.76
141 | NFMP | ≤ 0.25
142 | LLRY | ≤ 0.25
143 | VNTC | ≤ 0.25
144 | IRDH | ≤ 0.25

Row | Variant | enrichment ratio
145 | EIET | ≤ 0.25
146 | MPTT | ≤ 0.25
147 | KEKC | ≤ 0.25
148 | VMIT | ≤ 0.25
149 | TQMI | 6.9
150 | IQVQ | ≤ 0.25
151 | PVSG | ≤ 0.25
152 | TQMQ | 24.2
153 | NVSG | ≤ 0.25
154 | TQVQ | 13.8
155 | TQSG | 22.2
156 | LAQG | ≤ 0.25
157 | KSQG | ≤ 0.25
158 | TQQG | 16.8
159 | WQVQ | ≤ 0.25
160 | IQMQ | ≤ 0.25
161 | GHDF | ≤ 0.25
162 | PFFG | ≤ 0.25
163 | QSAN | ≤ 0.25
164 | HQRF | ≤ 0.25
165 | YLKI | ≤ 0.25
166 | YYVE | ≤ 0.25
167 | YDMW | ≤ 0.25
168 | QNMD | ≤ 0.25

Row | Variant | enrichment ratio
169 | TQMV | 7.29
170 | TQMA | 12.7
171 | TQQR | ≤ 0.25
172 | WQAG | ≤ 0.25
173 | NQMA | ≤ 0.25
174 | KQAG | ≤ 0.25
175 | SQMA | 8.75
176 | TQAG | 28.2
177 | TQMG | 32.5
178 | EPSH | ≤ 0.25
179 | CFVH | ≤ 0.25
180 | RDRE | ≤ 0.25
181 | NQHC | ≤ 0.25
182 | RVAA | ≤ 0.25
183 | LDQA | ≤ 0.25
184 | FQFN | ≤ 0.25
185 | DWTN | ≤ 0.25
186 | TQTN | 15.4
187 | NQFN | ≤ 0.25
188 | TQWN | 10.1
189 | NVTN | ≤ 0.25
190 | TQLN | 13.2
191 | KQLN | ≤ 0.25
192 | TQQN | 14.8

Row | Variant | enrichment ratio
193 | TQEN | ≤ 0.25
194 | TQFN | 14.2
195 | EQLN | ≤ 0.25
196 | VGED | ≤ 0.25
197 | FPIP | ≤ 0.25
198 | WVYL | ≤ 0.25
199 | IRTL | ≤ 0.25
200 | NQCN | ≤ 0.25
201 | EQCN | ≤ 0.25
202 | TQCN | 24.9
203 | YYPA | ≤ 0.25
204 | DFPF | ≤ 0.25
205 | GGMA | ≤ 0.25
206 | NEMA | ≤ 0.25
207 | TTMA | 13.4
208 | ITGA | ≤ 0.25
209 | TGMA | 26.1
210 | RGMA | ≤ 0.25
211 | NHMA | 16.2
212 | THMA | 6.15
213 | YTGA | ≤ 0.25
214 | TTGA | 12.6
215 | WIMA | ≤ 0.25
216 | YTMA | ≤ 0.25

Row | Variant | enrichment ratio
217 | LFNF | ≤ 0.25
218 | DMIQ | ≤ 0.25
219 | LEWL | ≤ 0.25
220 | ADCH | 9.13
221 | GPHV | ≤ 0.25
222 | TGWN | ≤ 0.25
223 | PMPR | ≤ 0.25
224 | KQFD | ≤ 0.25
225 | WFVI | ≤ 0.25
226 | RFQA | ≤ 0.25
227 | VHFG | ≤ 0.25
228 | EVCW | ≤ 0.25
229 | AIMA | 12.1
230 | AHMA | ≤ 0.25
231 | ATMA | 1.82
232 | EPIW | ≤ 0.25
233 | NQNT | ≤ 0.25
234 | SSAT | 8.03
235 | SSLT | 12
236 | SSLS | 11.4
237 | SSVT | 14.6
238 | KSVT | ≤ 0.25
239 | STVT | 0.835
240 | SSNT | ≤ 0.25

Row | Variant | enrichment ratio
241 | SSLA | 7.43
242 | SSLK | 5.98
243 | HWNL | ≤ 0.25
244 | QGSH | 9.79
245 | TMLT | 1.84
246 | HPCD | ≤ 0.25
247 | SSRS | ≤ 0.25
248 | HMWA | ≤ 0.25
249 | LPNW | 0.366
250 | QQHW | ≤ 0.25
251 | THTR | ≤ 0.25
252 | MKLH | ≤ 0.25
253 | CQLH | 27.9
254 | AHLH | ≤ 0.25
255 | TPLH | ≤ 0.25
256 | HKLH | ≤ 0.25
257 | AKLH | 14.6
258 | KKLH | ≤ 0.25
259 | HQLH | ≤ 0.25
260 | AQLH | 13.8
261 | WQLH | ≤ 0.25
262 | RQLH | ≤ 0.25
263 | TKLH | 11.9
264 | PTHK | ≤ 0.25

Row | Variant | enrichment ratio
265 | EMCT | ≤ 0.25
266 | CHLM | ≤ 0.25
267 | QVLK | ≤ 0.25
268 | NHYM | ≤ 0.25
269 | SMCS | 10.4
270 | SMCI | 14.3
271 | SMCY | 11.6
272 | SMCK | 9.85
273 | SMHP | ≤ 0.25
274 | SLCY | 2.99
275 | KYAQ | ≤ 0.25
276 | SMGG | 1.44
277 | KMAQ | ≤ 0.25
278 | SMGQ | 11.7
279 | MMCY | ≤ 0.25
280 | SMAQ | 15.5
281 | GSEH | ≤ 0.25
282 | IYMF | ≤ 0.25
283 | IKKL | ≤ 0.25
284 | TQFP | ≤ 0.25
285 | KGRD | ≤ 0.25
286 | LVLT | ≤ 0.25
287 | VGSS | ≤ 0.25
288 | WDDM | ≤ 0.25

Row | Variant | enrichment ratio
289 | GMHA | ≤ 0.25
290 | SMME | 14.6
291 | SMWM | ≤ 0.25
292 | SMCL | 16.6
293 | SMSQ | 11.1
294 | SMTM | 14.9
295 | SMPL | ≤ 0.25
296 | SMGL | 5.54
297 | SMSA | 14.6
298 | SMMY | 2.28
299 | SMPM | ≤ 0.25
300 | SMSH | 9.89
301 | SMMD | ≤ 0.25
302 | LSHR | ≤ 0.25
303 | KFYP | ≤ 0.25
304 | KYSQ | ≤ 0.25
305 | KEDF | ≤ 0.25
306 | HKIL | ≤ 0.25
